Source: PubChem BioAssay
The source made the active and inactive calls.

What was measured:
[1] = compounds binding Alexa647 anti-His antibody – biochemical, small-molecule microarray, 635 nm fluorescence, artefact control for SMM control protein annotation, primary screen (AID 1128); details: higher = more signal;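 further: score merges feature fluorescence with signal-to-noise for each printed compound spot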
[2] = test system: Human papillomavirus type 1a E7 protein (residues 1-88); experiment: HPV1a E7 small-molecule binders, primary screen, biochemical, small-molecule microarray, residues 1-88, 635 nm (AID 1129); details: small-molecule microarray binding, fluorescence 635 nm; higher = more signal
[3] = target: Focal adhesion kinase 1 (Homo sapiens) (UniProt Q05397); experiment: PTK2 protein binding on printed compound slides – biochemical, small-molecule microarray, 635/667 nm fluorescence, BSA, DTT, primary screen (AID 1130); details: 635 nm fluorescence, higher = more signal;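 further: composite of spot emission at 667 nm and signal to noise over triplicate slides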
[4] = test system: Fibrinogen (Alexa647-labelled); experiment: Alexa647-fibrinogen binding to printed small molecules – biochemical, small-molecule microarray, 635/667 nm fluorescence, artefact control for SMM control-protein annotation, profiling panel (AID 1131); details: fibrinogen-A647 binding fluorescence, higher = more signal;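 further: z-score merges 667 nm fluorescence with per-spot signal-to-noise over triplicate slides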
[5] = target: Follistatin (Homo sapiens) (UniProt P19883); experiment: FST protein binding to printed compounds – biochemical, small-molecule microarray, 635/667 nm fluorescence, primary screen (AID 1132); details: 635 nm fluorescence, higher = more signal
[6] = target: Fibroblast growth factor 2 (Homo sapiens) (UniProt P09038); experiment: basic fibroblast growth factor binding to printed compounds – biochemical, small-molecule microarray, 635/667 nm fluorescence, primary screen (AID 1133); details: FGF2, fluorescence 635/667, higher = more signal
[7] = JC-1 mitochondrial potential readout, lung cancer cells – cell-based, A549, JC-1 fluorescence, basal, 24 h, 100 nL, profiling panel (AID 1138); details: higher = more signal;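 further: A549 lung adenocarcinoma cells under basal conditions with no added stimulus; test concentration not given here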
[8] = test system: Lefty1; experiment: Lefty1 protein binding to printed compounds – biochemical, small-molecule microarray, 635/667 nm fluorescence, primary screen (AID 1139); details: fluorescence 635/667, higher = more signal
[9] = test system: wheat germ agglutinin (Triticum aestivum), Alexa647-labelled; experiment: Alexa647-WGA lectin binding to printed small molecules – biochemical, small-molecule microarray, 635/667 nm fluorescence, artefact control for SMM control-protein annotation, profiling panel (AID 1140); details: WGA-A647 binding, 635 nm fluorescence, higher = more signal;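 further: score merges 667 nm feature emission with signal to noise over triplicate slides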
[10] = target: Luciferin 4-monooxygenase (Photinus pyralis) (UniProt P08659); experiment: inhibition of purified Photinus pyralis luciferase – biochemical, luminescence, purified enzyme, 2006 set, primary screen (AID 1141); details: purified firefly luciferase, SteadyGlo luminescence, 30 min; higher = more signal, called active from +8 up or from −8 down;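 further: cell-free assay with purified firefly luciferase at 100 ng per well in PBS; test concentration not given here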
Sequence of Luciferin 4-monooxygenase (Photinus pyralis) (P08659 whole entry, looked up): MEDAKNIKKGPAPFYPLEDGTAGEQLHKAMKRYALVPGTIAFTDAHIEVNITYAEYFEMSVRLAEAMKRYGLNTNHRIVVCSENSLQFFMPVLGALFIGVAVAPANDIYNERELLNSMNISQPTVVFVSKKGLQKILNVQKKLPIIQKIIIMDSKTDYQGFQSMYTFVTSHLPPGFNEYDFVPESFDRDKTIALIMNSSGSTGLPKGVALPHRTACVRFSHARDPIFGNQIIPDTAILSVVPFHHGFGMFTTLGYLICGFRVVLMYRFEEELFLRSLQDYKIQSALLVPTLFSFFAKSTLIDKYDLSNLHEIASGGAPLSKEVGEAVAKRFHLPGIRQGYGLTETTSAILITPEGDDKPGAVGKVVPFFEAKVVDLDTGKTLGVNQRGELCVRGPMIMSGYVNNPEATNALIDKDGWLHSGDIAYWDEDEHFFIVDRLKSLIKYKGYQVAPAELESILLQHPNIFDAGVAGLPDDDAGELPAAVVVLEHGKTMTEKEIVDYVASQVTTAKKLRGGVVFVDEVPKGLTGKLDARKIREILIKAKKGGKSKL

Sequence of Focal adhesion kinase 1 (Homo sapiens) (Q05397 whole entry, looked up): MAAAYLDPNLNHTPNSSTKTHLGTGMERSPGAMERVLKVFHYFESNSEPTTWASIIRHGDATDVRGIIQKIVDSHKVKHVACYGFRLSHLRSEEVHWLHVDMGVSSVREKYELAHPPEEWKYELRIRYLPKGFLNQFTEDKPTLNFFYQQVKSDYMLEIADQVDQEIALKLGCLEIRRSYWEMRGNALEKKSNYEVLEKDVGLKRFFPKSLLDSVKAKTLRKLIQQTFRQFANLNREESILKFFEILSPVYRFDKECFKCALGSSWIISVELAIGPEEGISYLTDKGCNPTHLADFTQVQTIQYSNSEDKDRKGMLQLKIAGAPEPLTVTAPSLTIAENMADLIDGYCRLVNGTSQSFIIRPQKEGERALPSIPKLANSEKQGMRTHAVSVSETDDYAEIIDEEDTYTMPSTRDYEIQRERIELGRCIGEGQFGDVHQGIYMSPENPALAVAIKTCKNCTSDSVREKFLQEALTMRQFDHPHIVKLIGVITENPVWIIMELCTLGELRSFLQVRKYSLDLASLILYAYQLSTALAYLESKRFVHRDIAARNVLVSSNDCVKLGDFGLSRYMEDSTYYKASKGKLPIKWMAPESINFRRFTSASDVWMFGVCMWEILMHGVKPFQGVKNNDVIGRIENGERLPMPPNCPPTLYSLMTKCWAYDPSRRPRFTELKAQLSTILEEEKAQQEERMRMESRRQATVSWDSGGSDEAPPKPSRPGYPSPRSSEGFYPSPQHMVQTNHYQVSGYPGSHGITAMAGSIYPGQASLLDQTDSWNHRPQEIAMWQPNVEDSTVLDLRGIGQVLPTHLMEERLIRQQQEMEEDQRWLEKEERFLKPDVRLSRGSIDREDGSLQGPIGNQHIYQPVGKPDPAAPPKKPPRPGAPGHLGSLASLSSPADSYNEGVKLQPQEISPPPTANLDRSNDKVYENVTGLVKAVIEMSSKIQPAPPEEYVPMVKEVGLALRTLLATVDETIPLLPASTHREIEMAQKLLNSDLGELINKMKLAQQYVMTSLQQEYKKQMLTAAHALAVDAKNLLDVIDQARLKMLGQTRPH
Sequence of Follistatin (Homo sapiens) (P19883 whole entry, looked up): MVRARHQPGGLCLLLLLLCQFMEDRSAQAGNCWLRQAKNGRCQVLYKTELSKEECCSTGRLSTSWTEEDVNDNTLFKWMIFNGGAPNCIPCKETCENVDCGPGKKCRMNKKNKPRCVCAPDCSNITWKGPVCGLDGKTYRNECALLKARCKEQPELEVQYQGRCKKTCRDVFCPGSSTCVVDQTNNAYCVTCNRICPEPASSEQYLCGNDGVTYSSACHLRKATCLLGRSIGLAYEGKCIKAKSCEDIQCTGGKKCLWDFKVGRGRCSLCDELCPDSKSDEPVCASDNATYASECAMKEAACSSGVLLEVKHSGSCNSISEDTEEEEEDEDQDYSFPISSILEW
Sequence of Fibroblast growth factor 2 (Homo sapiens) (P09038 whole entry, looked up): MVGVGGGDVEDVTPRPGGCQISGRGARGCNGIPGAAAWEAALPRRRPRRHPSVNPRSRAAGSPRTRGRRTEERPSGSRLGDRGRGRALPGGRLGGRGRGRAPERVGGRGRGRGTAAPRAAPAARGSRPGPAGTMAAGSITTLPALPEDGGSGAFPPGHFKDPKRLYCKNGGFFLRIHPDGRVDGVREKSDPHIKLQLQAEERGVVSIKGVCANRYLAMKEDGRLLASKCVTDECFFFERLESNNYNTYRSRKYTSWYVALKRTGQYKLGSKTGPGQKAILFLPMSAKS

| SMILES | composite z-score [1] | composite z-score [2] | composite z-score [3] | composite z-score [4] | composite z-score [5] | composite z-score [6] | z-score [7] | composite z-score [8] | composite z-score [9] | z-score [10] |
| --- | --- | --- | --- | --- | --- | --- | --- | --- | --- | --- |
| CO[C@H]([C@@H](C)[C@H](OC)c1ccccc1)[C@H](C)[C@@H](OC)[C@H](C)C(C)=O | 1 | -0.744 | 0.27 | -0.464 | -0.304 | 0.0135 | 1.1 | 0.128 | -0.496 | -1.87 (inactive) |
| C=CCC(OC(C)=O)[C@@H]1[C@@H](N(Cc2cc3ccccc3o2)C(=O)Cc2ccc(F)cc2)c2cc(OCCCO)ccc2N1C(=O)Cc1ccc(OC)cc1 (stereo not given in full) | -0.419 | -1.14 | -0.0602 | 0.0188 | 0.354 | -0.271 | 0.919 | 0.158 | 0.0264 | -0.188 (inactive) |
| COCCCNC(=O)[C@@]1(CCS(=O)(=O)c2ccccc2)N=C(c2ccc(OCCCO)cc2)O[C@H]1c1ccccc1 | 2.98 | 1.25 | 0.746 | 0.878 | 0.695 | 0.426 | 2.39 | -0.854 | 0.716 | -1.79 (inactive) |
| CC(C)CON=C1[C@H]2CCn3c(=O)n(-c4ccccc4)c(=O)n3[C@H]2[C@H](O)[C@@H]2O[C@H]12 | 0.0684 | 0.118 | 0.164 | 0.571 | 0.504 | 1.03 | -0.0655 | 0.475 | 0.201 | -0.408 (inactive) |
| CC(CCN1CCCCc2nc(C)c(C)cc21)=NOC(C)CN1CCCc2nc(C)c(C)cc21 (stereo not given) | -0.756 | 1.12 | 0.671 | 0.651 | 1.36 | 0.97 | -0.12 | 1.45 | 0.766 | -0.0885 (inactive) |
| CC(C)=NOCc1ccc(-c2cc(-c3ccccc3)no2)cc1 | 0.0906 | 0.272 | 0.0171 | 0.108 | 0.0806 | 0.437 | -0.405 | 0.003 | -0.477 | 0.534 (inactive) |
| O=C1O[C@@H](c2ccccc2)[C@@H](c2ccccc2)N2[C@@H](c3ccc(OCCO)cc3)[C@]3(C(=O)Nc4ccc(C#CCCO)cc43)[C@@H](C(=O)N3CCCCCCC3)[C@H]12 | 1.86 | 1.17 | 0.782 | 0.965 | 1.39 | 0.585 | -0.287 | 1.56 | 1.35 | -1.62 (inactive) |
| O[C@@H](Cc1ccccc1)[C@H]1C2C=CCCC(c3ccccc3)=C2CN1Cc1cccc(Cl)c1 (stereo not given in full) | 0.607 | 1.14 | -0.0839 | 0.43 | 0.995 | 0.251 | 2.09 | 0.625 | 0.875 | -2.22 (inactive) |
| CCOC(=O)[C@H](Cc1ccccc1)NC(=O)CCC1CC(OC(=O)NCc2ccc3c(c2)OCO3)CC2(CCCC(COC(=O)NCc3cccc(C(F)(F)F)c3)O2)O1 (stereo not given in full) | 1 | 0.355 | -0.15 | -0.416 | 0.916 | 1.01 | -0.659 | 0.955 | 0.229 | 0.794 (inactive) |
| CCOC(=O)CCN1C(=O)[C@H]2[C@H]3[C@H](O)[C@H](O)CC(=NOCc4ccccc4)[C@@H]3CC[C@H]2C1=O | -0.261 | 0.717 | 0.163 | 0.983 | 0.722 | 0.383 | -0.217 | 0.963 | -0.0855 | 0.883 (inactive) |
| COc1ccc([Si](C)(C)[C@@H]2[C@@H](CC(=O)N3CCC[C@H]3CO)O[C@]3(C(=O)N(Cc4cccc(N5CCC5=O)c4)c4ccccc43)[C@H]2C)cc1 | 0.97 | 1.18 | 0.418 | 0.809 | 0.907 | 0.402 | 1.04 | 0.917 | 0.81 | -1.69 (inactive) |
| C#CCCCON=C1C[C@@H](O)[C@@H](O)[C@@H]2[C@@H]3C(=O)N([C@@H](C)c4ccccc4)C(=O)[C@@H]3CC[C@H]12 | 0.449 | 0.621 | 0.48 | 0.778 | 0.615 | 0.594 | -0.887 | 0.535 | 0.203 | 0.794 (inactive) |
| O=C1[C@H]2[C@H]3[C@H](O)[C@H](O)CC(=NOC[C@@H](O)COCc4ccco4)[C@H]3CC[C@H]2C(=O)N1c1cccc(Oc2ccccc2)c1 | -0.304 | -0.438 | -0.112 | -1.32 | -0.924 | -0.701 | 0.89 | -0.021 | 0.503 | 0.481 (inactive) |
| C[C@H]1CC[C@@H](C(=O)O)N[C@@H]1c1ccc(C#CCN(C)C)cc1 | 0.601 | 0.34 | 0.0583 | 0.54 | 0.682 | 0.453 | 1.04 | 0.343 | 0.117 | -0.931 (inactive) |
| CO[C@H]1O[C@H](CO)[C@@H](OC(=O)Nc2ccc(C#N)cc2)[C@H](OC(=O)c2cc3ccccc3[nH]2)[C@H]1OC(=O)c1cc2ccccc2[nH]1 | 2.87 | 1.18 | 0.831 | 0.787 | 0.491 | 1.33 | 0.71 | 0.421 | 0.955 | -2.01 (inactive) |
| COc1cccc([C@H]2Oc3ccc(OC)cc3C(=NO[C@H](C)c3cn([C@@H]4COC[C@H]4O)nn3)[C@@H]2O)c1 | 0.899 | -0.949 | -0.624 | -0.0637 | -1.16 | -0.805 | -1.16 | -0.601 | 0.0665 | 0.825 (inactive) |
| CC(=O)OC[C@H]1O[C@H](CCON=C[C@@H](C)[C@H](OCc2ccccc2)C(C)C)C=C[C@@H]1OC(C)=O | -0.508 | 0.193 | -0.101 | 0.797 | 0.319 | 0.274 | -0.808 | 0.325 | 0.156 | 1.26 (inactive) |
| O=C1[C@H]2[C@H]3[C@H](O)[C@H](O)CC(=NO[C@@H]4O[C@H](CO)[C@@H](O)[C@H](O)[C@H]4O)[C@@H]3CC[C@H]2C(=O)N1Cc1ccccc1 | -0.58 | -0.623 | 0.593 | -0.247 | -0.303 | 0.16 | 0.129 | 0.289 | -0.0706 | 0.4 (inactive) |
| C[C@@H]1C=CCC(=O)OC[C@H](C)C(=O)N[C@@H](C)C(=O)OC1 | -0.181 | -0.479 | 1.32 | -0.096 | 0.302 | 1.09 | -0.944 | 0.921 | -0.323 | 1.04 (inactive) |
| Cc1ccc(F)cc1S(=O)(=O)N[C@@H]1CCN(Cc2ccc(CC(C)C)cc2)C1 | -0.016 | -0.381 | 0.132 | 0.129 | 0.111 | -0.367 | -0.391 | 0.163 | 0.0831 | 0.886 (inactive) |
| CCCNC(=O)OC[C@H]1O[C@H](CCON=C[C@@H](OC)[C@H](C)C=CCC(=O)OC)C=C[C@@H]1Oc1ccc(OC)cc1 | 2.2 | -0.0259 | -0.0322 | 0.325 | 0.0998 | 0.109 | 0.139 | 0.548 | 0.183 | -0.276 (inactive) |
| O=C(CS)NCCCCCNC(=O)[C@@H]1C[C@@H]2C(=O)N[C@@H](Cc3ccccc3)C(=O)N2[C@@H]1c1ccc(O)cc1 | 2.33 | 1.21 | 0.661 | -0.0141 | 1.31 | 1.29 | -0.208 | 0.233 | 0.304 | -3.79 (inactive) |
| CC(CCC(=O)OC[C@H]1O[C@H](C#Cc2ccccc2)C=C[C@@H]1Oc1ccc(C)cc1)=NOC[C@@H](O)COCc1ccco1 | -1.01 | -0.569 | -1.1 | -2.18 | -2.24 | -3.21 | -0.718 | -2.17 | -0.452 | -0.889 (inactive) |
